# Compounds with a hit are over-represented: about 2% of the library has one in this group of screens.
# sPLA2-III inh: Inhibits HGIII-sPLA2 liposome hydrolysis, primary screen; Q9NZ20; QFRET BODIPY PC-A2 liposome hydrolysis, fluorescence; AID 743126; hit rate 0.56% among 370,000; inhibition, % at 12.2 µM;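 active = inhibition above mean plus 3 SD of compounds lying within the high and low control bounds, cut at about 19% in these data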;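 note: 0% = median of test compound wells and 100% = no enzyme DMSO wells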
# NadD block: inhibitors of Staphylococcus aureus NadD | purified NadD enzyme, colorimetric absorbance read-out | inhibition, % at 20 µM | hit rate 0.78% among 360,000 | AID 602399; in the data active = inhibition above about 26%
# ARNT TACC3 PPI: disrupts binding between human ARNT and TACC3; Q9Y6A5; AlphaScreen His-ARNT PAS-B/GST-TACC3 binding, luminescence; TACC3 fragment carries E629A point mutation; inhibition, % at 9.99 µM; hit rate 0.66% among 390,000; AID 623870;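 active = mean inhibition of replicates at least 50% and at least half of replicates each reaching 50%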;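 note: 0% = complete ARNT plus TACC3 wells and 100% = ARNT alone without TACC3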
# DAGLB inhibitor: diacylglycerol lipase beta (human) inhibition; hit rate 0.059% among 340,000; HEK293T DAGLB membrane lysate, EnzChek fluorogenic substrate; inhibition, % at 5.17 µM; Q8NCG7; in the data active = inhibition above about 34%;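 note: 0% = enzyme with vehicle and 100% = wells lacking enzyme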
# Target sequence (Q8NCG7 whole entry, looked up): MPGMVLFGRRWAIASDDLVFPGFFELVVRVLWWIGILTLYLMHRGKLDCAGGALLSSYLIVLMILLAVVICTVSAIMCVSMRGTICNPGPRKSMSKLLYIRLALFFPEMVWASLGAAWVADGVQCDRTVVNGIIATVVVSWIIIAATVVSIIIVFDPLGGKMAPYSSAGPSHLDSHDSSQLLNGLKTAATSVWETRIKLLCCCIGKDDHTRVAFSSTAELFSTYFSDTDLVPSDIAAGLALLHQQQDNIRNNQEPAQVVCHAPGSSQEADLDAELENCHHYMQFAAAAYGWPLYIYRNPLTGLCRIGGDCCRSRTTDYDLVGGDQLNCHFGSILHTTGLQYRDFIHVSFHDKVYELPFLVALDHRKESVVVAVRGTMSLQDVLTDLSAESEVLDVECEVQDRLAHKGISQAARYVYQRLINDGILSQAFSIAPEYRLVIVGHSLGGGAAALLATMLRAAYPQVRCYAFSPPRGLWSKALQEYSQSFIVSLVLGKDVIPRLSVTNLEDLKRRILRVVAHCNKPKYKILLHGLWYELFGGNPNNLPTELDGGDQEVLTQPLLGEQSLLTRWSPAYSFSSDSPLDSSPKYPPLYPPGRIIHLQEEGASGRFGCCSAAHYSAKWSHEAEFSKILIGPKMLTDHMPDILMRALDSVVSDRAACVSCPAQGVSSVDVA
# Neddyl block: blocks human cullin neddylation. P61081+Q13564. inhibition, % at 25 µM. TR-FRET cullin neddylation, biochemical. hit rate 0.58% among 360,000. AID 651699; in the data active = inhibition above about 36%
# Neddyl conf: cullin neddylation inhibition, confirmation; AID 652217; shares compounds with Neddyl block; calls only at 25 µM; hit rate 13% among 1,800; TR-FRET cullin neddylation biochemical assay; in the data active = inhibition above about 40%;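 note: neddylation substrate is the cullin 1 ring ligase complex with SKP2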
# * hit, by the source's call; i = inactive; . = no result given; + = active, no number.
SMILES,sPLA2-III inh,NadD block,ARNT TACC3 PPI,DAGLB inhibitor,Neddyl block,Neddyl conf
O=C(Cc1ccncc1)NCC[C@@H]1CC[C@H](NC(=O)Nc2cccc(F)c2)[C@H](CO)O1,.,.,28,.,.,.
c1ccc(Nc2cccc3c(Nc4ccccc4)cccc23)cc1,4,0,8,0,38*,+
CC[C@]12CCCN3CCc4c(n(c5ccccc45)[C@](O)(C(=O)OC)C1)[C@@H]32,-4,0,41,1,43*,i
CNC[C@@H]1Oc2cc(C#CC3CCCC3)ccc2S(=O)(=O)N([C@@H](C)CO)C[C@H]1C,.,.,24,.,.,.
CCc1nc(N2CCN(Cc3ccc4c(c3)OCO4)CC2)c2oc3ccccc3c2n1,-9,-1,1,-6,44*,i
O=C(N/N=C/c1ccc(Cl)cc1Cl)c1ccncc1,1,4,10,-1,-15,.
O=C(N/N=C/c1ccccc1O)NC12CC3CC(CC(C3)C1)C2,-16,3,-6,6,30,.
NNC(=O)c1ccc(CSc2cccc3cccnc23)cc1,2,8,-3,-8,43*,+
CCC(C)c1c(NS(=O)(=O)c2ccc(C)cc2)o[nH]c1=O (configuration not stated),1,-1,11,1,1,.
C[C@@H]1CCCCO[C@H](CN(C)C(=O)CCCN(C)C)[C@@H](C)CN([C@H](C)CO)C(=O)c2cc(NS(C)(=O)=O)ccc2O1,.,.,-3,.,.,.
c1cncc(CNc2ncnc3ccc(-c4ccc5c(c4)OCO5)cc23)c1,-3,-1,15,-2,28*,i
CCOc1ccc(NC(=O)c2c(NC(=O)CNCCN3CCOCC3)sc3c2CCC3)cc1,-5,-5,64*,2,14,.
COc1ccc(-c2cc(C(=O)N3CCC3)c3ccccc3n2)cc1OC,9,0,1,2,28,.
C[C@H]1CN([C@@H](C)CO)C(=O)c2cc(C#CCN(C)C)cnc2O[C@@H]1CN(C)Cc1ccc(F)cc1,.,.,-4,.,.,.
O=C(C[C@@H]1CC[C@H]2[C@@H](COC[C@H](O)CN2Cc2ccccc2)O1)N[C@@H]1CCN(Cc2ccccc2)C1,.,.,-1,.,.,.
Cc1c(NC(=O)/C(C#N)=C/c2ccc(-c3cccc(Cl)c3)o2)c(=O)n(-c2ccccc2)n1C,-14,11,16,3,-18,.
Cc1ccc(Cn2ncc3c(NN)ncnc32)cc1,-11,7,66*,-1,2,.
COCCCNC(=S)N(CCCO)Cc1cc2cc3c(cc2[nH]c1=O)OCCO3,9,-5,-5,1,30,.
O=C(O)CN(c1ccccn1)S(=O)(=O)c1ccccc1,5,2,1,-1,42*,i
CC1CCN(c2cc(N3CCC(C)CC3)c([N+](=O)[O-])cc2/C=C(\C#N)c2nn(-c3ccccc3)c(N)c2C#N)CC1,5,51*,0,1,-7,.
C=CCNC(=O)C1CC1(c1cccc(C)c1)c1cccc(C)c1 (configuration not stated),10,-3,.,.,-3,.
O=C(c1ccco1)N1N=C(c2cccs2)CC1c1ccc(F)cc1 (configuration not stated),-12,0,-1,-12,46*,i
CCCCn1c2nc3ccccc3nc2c2c(=O)n(-c3ccccc3)cnc21,2,8,6,-1,47*,i
C[C@@H]1CN([C@H](C)CO)S(=O)(=O)c2ccc(-c3cccc(F)c3)cc2O[C@@H]1CN(C)S(=O)(=O)c1ccccc1,.,.,-5,.,.,.
CC(C)OC(=O)/C(=C/c1ccc2c(c1)c1ccccc1n2C)NC(=O)c1ccccc1,8,14,.,-5,46*,i
SMILES,sPLA2-III inh,NadD block,ARNT TACC3 PPI,DAGLB inhibitor,Neddyl block,Neddyl conf
CC(C)CC[n+]1ccn(-c2nc3ccccc3nc2[N-]S(=O)(=O)c2ccc(Cl)cc2)c1,-5,9,-2,0,39*,i
C[C@@H]1CCCCO[C@H](CN(C)C(=O)Nc2ccc3c(c2)OCO3)[C@H](C)CN([C@@H](C)CO)C(=O)c2cc(NC(=O)CCCN(C)C)ccc2O1,.,.,45*,.,.,.
Cc1ccc(N=Nc2ccc(O)c(P(=O)(c3ccccc3)c3ccccc3)c2)cc1,-8,34*,-4,13,-5,.
CN(C)c1ccc(/C=C2\SC(=O)N(CC(O)Cn3c4ccccc4c4ccccc43)C2=O)cc1 (configuration not stated),5,33*,-3,-2,20,.
C[C@H]1CN([C@@H](C)CO)C(=O)CCCn2nncc2CO[C@@H]1CN(C)C(=O)Nc1ccccc1C(F)(F)F,.,.,-2,.,.,.
CC1=CC(C)(C)NC(=S)N1c1ccc2ccccc2c1,11,4,1,0,-32,.
COC(=O)c1cccc([N+](=O)[O-])c1CN1CCCC(C(N)=O)C1 (configuration not stated),-3,-7,3,1,42*,i
COc1ccc(CCNC(=O)CCC(=O)Nc2ccc3nc(N4CCN(C)CC4)cc(C)c3c2)cc1OC,-2,-10,-10,-1,11,.
COc1ccc(N2CCN(C(c3cccs3)C(C)NC(=O)c3ccco3)CC2)cc1 (configuration not stated),9,4,-2,-1,-1,.
Oc1ccc(Cl)cc1C1=Nc2ccccc2N=C(c2ccco2)C1,5,9,-1,-1,-182,.
C[C@H](NC(=O)C[C@H]1C[C@H]2c3cc(NC(=O)C4CCOCC4)ccc3O[C@H]2[C@H](CO)O1)c1ccccc1,.,.,-6,.,.,.
COCC(=O)N(C)C[C@@H]1Oc2cc(C#CCN(C)C)ccc2S(=O)(=O)N([C@H](C)CO)C[C@H]1C,.,.,-3,.,.,.
C[C@H](CO)N1C[C@H](C)[C@@H](CN(C)Cc2ccc(C(F)(F)F)cc2)OCCCC[C@H](C)Oc2ccc(NC(=O)Cc3ccccc3)cc2C1=O,.,.,0,.,.,.
Cc1cc(=O)oc2cc(NC(=O)CN3C(=O)NC(C)(c4ccccc4)C3=O)ccc12 (configuration not stated),2,1,6,4,58*,+
CCCN(CCC)S(=O)(=O)c1ccc(C(=O)Nc2cc3oc4ccccc4c3cc2OC)cc1,8,-2,-22,-4,45*,i
O=C(NCc1cccs1)c1cccn2c(=O)c3sccc3nc12,-4,-2,8,-3,43*,i
COc1ccc(Nc2nnc(-c3ccc(C)cc3)c3ccccc23)cc1C(=O)N1CCCCC1,-8,11,.,4,44*,i
COc1ccccc1CNS(=O)(=O)c1cc(CN2C(=O)c3cccnc3C2=O)ccc1OC,1,1,22,-3,-32,.
Cc1ccc(Cn2c(=N)c(C(=O)NCCN3CCOCC3)cc3c(=O)n4ccccc4nc32)cc1,-9,-5,-4,-1,62*,+
COCC(=O)N1C[C@H]2[C@@H](c3ccccc31)[C@H](CO)N2C(=O)Nc1ccccc1Cl,.,.,2,.,.,.
Cc1cc(N2CCN(C)CC2)nc2ccc(NC(=O)CCC(=O)NCCC3=CCCCC3)cc12,-10,-6,2,0,45*,i
Cc1cccc(S(=O)(=O)C(C#N)c2nc3ccccc3nc2N2CC(C)OC(C)C2)c1 (configuration not stated),-11,0,5,4,46*,i
CCC(=O)N(C)C[C@H]1Oc2cc(C#CCN(C)C)ccc2S(=O)(=O)N([C@@H](C)CO)C[C@H]1C,.,.,-8,.,.,.
COc1ccc(CN2C[C@@H](C)[C@@H](OC)CN(C)C(=O)c3cc(NC(=O)C4CC4)ccc3OC[C@H]2C)cc1,.,.,-3,.,.,.
O=c1c2ccccc2nc2n1CCCN2,2,7,2,3,52*,.

# Screening data as filed in PubChem BioAssay.
